Assay outcomes from PubChem BioAssay.
HPGD inh – blocks human HPGD enzyme activity; AID 894; 4.3% of 150,000 active; Potency, µM, actives largely listed as inhibitors; purified HPGD, NADH fluorescence kinetic, PGE2 substrate; P15428
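20 nM HPGD preincubated 15 min at room temperature with compound in 50 mM Tris-HCl pH 8, 0.01% Tween 20. Started with 1 mM NAD+ and 30 uM prostaglandin E2; NADH fluorescence (360/450 nm) read 5 times over 30-s intervals, last minus first.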
IMPase cell inh – cell-permeable inhibitors of inositol monophosphatase (IMPase); P97697; CHO-M1 cells, IP1 accumulation, HTRF TR-FRET ratio; inhibition (IP1 accumulation), % at 46.1 µM; 120,000 tested, under 10 active; AID 901; active = well fitted curve in the direction sought with a large enough effect in the signal ratio, not every such curve was filed as active; inconclusive = small, poorly fitted or top-dose-only effect, or a change in a side signal; inactive = no such curve, though single readings can be large or run the other way; the % refers to the signal ratio;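 also: cells stimulated with carbachol in lithium chloride buffer; higher means more IMPase inhibition seen as more IP1 and lower FRET ratio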
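Measured: the HTRF emission ratio (665/620 nm) plus the 620 nm donor channel, each fitted to the Hill equation to give AC50. Cells were CHO-M1 given compounds up to 46 uM and a 30 min carbachol stimulation at 37C.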
IMPase Li cell – membrane-permeable IMPase blocker, potentiated with lithium; AID 1457; Potency, µM (series often up to 59.4 µM), usual class: inhibitors; CHO-M1 cells, IP1 TR-FRET (IP-One), carbachol + lithium; 0.35% of 210,000 active; active = well fitted curve in the direction sought with a large enough effect; inconclusive = small, poorly fitted or top-dose-only effect, or another doubt; inactive = no such curve, though single readings can be large; an effect the other way counts as inactive or inconclusive;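 also: IP1 builds up when IMPase is blocked and the TR-FRET signal falls; nearly all actives have a fitted effect of over 50% in size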
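IP1 accumulation measured by competitive TR-FRET in lysed CHO-M1 cells after 30 min compound exposure at 37C, with a small lithium addition to potentiate weak responses. Hill-equation AC50 from ratio and donor-channel data.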
12-hLO inh – 12-hLO (ALOX12) enzyme inhibition. 0.12% of 150,000 active. purified 12-hLO, xylenol orange hydroperoxide absorbance. Potency, µM (highest dose often 57.1 µM), hits mostly inhibitors. AID 1452; active = well fitted curve in the direction sought with a large enough effect; inconclusive = small, poorly fitted or top-dose-only effect, or another doubt; inactive = no such curve, though single readings can be large; an effect the other way counts as inactive or inconclusive; also: nearly all actives have a fitted effect of over 55% in size
Target sequence (P18054 whole entry, looked up): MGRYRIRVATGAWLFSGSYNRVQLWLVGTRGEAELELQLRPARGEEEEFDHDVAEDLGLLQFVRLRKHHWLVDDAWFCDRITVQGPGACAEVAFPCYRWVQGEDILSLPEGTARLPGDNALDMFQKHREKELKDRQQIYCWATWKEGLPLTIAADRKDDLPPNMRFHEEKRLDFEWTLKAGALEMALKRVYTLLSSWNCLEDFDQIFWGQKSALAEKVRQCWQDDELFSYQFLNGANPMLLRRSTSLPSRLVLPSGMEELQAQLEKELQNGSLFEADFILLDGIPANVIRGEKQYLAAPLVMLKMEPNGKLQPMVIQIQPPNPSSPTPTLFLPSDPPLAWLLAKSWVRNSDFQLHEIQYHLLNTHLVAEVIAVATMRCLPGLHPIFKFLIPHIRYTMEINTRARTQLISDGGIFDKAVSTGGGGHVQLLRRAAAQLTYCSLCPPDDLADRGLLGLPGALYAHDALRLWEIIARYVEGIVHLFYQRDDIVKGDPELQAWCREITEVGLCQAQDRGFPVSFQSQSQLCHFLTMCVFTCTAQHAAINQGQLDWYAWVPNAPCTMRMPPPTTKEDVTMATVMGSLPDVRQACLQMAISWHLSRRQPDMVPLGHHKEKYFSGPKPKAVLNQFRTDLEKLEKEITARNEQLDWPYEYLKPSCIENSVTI
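Xylenol orange chromogenic assay: hydroperoxide from 12hLO oxidises Fe(II), giving red-shifted Fe(III)-XO absorbance. Conditions: 150 nM enzyme, 40 uM arachidonic acid, 25 mM Hepes pH 7.0, 0.01% Triton X-100, 30 min, room temperature.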
PNC inhibitor – blocks assembly of the perinucleolar compartment. activity change (PNC), negative = inhibition, % at 10 µM. 3.1% of 140,000 active. PC3M PTB-GFP, PNC prevalence imaging, 16 h; active compounds read low;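 active = readout at or below -70, meaning at least 70% loss of cells showing the perinucleolar compartment, a nuclear body marking cancer cells; inconclusive = readout between -30 and a set limit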
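Read-out is percentage of cells bearing a perinucleolar compartment, from automated 20x imaging of fixed, Hoechst-stained PC3M PTB-GFP cells. Cells were seeded 4 h, then exposed 16 h to compound (23 nl of library stock) in duplicate plates.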
ALDH1A1 block – inhibitors of human aldehyde dehydrogenase 1A1. P00352. Purified ALDH1A1, NADH fluorescence, propionaldehyde substrate. Potency, µM (highest dose often 75.3 µM), usual class: inhibitors. 7.3% of 220,000 active. AID 1030
A number is an active result; 0 = inactive; ? = inconclusive; - = not tested or not shown; [ ] = dose if it differs, or a comment. The list is not random: actives were taken first. Their share in the collection is about 11%. Unless noted, calls follow the shape of the dose curve; as a rule, active = well fitted inhibition curve with a large enough effect (not every such curve was filed as active); inconclusive = small, poorly fitted or top-dose-only effect, or another doubt; inactive = no such curve, though single readings can be large or run the other way.

SMILES | HPGD inh | IMPase cell inh | IMPase Li cell | 12-hLO inh | PNC inhibitor | ALDH1A1 block
O=C(c1ccco1)N1CCN(C(=O)N2c3ccccc3Sc3ccccc32)CC1 | 0 | 0 | 0 | 0 | -89 | ?
O=C(Nc1ccsc1C(=O)NC1CCCCC1)c1ccc(F)cc1 | 0 | 0 | 28.2µM | 0 | 0 | ?
Cc1ccc([N+](=O)[O-])c(C)c1 | 0 | - | 0 | 0 | - | 0
O=C(CSc1nc2[nH]ncc2c(=O)n1-c1ccccc1)N1CCCCCC1 | - | - | 0 | - | - | 5.01µM
O=C(/C=C/c1ccco1)N1CCN(C/C=C/c2ccccc2)CC1 | 0 | 0 | 0 | 0 | ? | 13µM
CCn1c(C)nc2cc(C(=O)NNC(=S)Nc3ccccc3Cl)ccc21 | 0 | 0 | 0 | 0 | 0 | 31.6µM
COC(=O)[C@@H](N)CS | 0 | - | 0 | 0 | 0 | 3.2µM
COc1cc(OC)cc(-c2nnc(SCc3cccc(C(=O)O)c3)o2)c1 | 11µM | 0 | 0 | 0 | ? | 0
COc1ccc2c(c1)C(C)=CC(C)(C)N2S(=O)(=O)c1ccc(C)cc1 | - | - | 0 | - | - | 0
CO[C@]12C[C@@H](COC(=O)c3cncc(Br)c3)CN(C)[C@@H]1Cc1cn(C)c3cccc2c13 | 0 | - | 0 | - | - | 0
CC1(C)OC2CC3C4CCC5=CC(=O)C=C[C@@]5(C)[C@]4(F)C(O)C[C@@]3(C)[C@]2(C(=O)CO)O1 (stereo partly drawn) | 0 | - | 0 | 0 | - | 0
CCNc1nc(SC(C)C(=O)OC)nc(N2CCOCC2)n1 (stereo not drawn) | 0 | 0 | 0 | 0 | 0 | 19µM
O=C1CCCN1CCCNC(=S)Nc1ccccc1Cl | - | - | 0 | - | - | 0
O=C(CSCCO)Nc1ccc(C2CCCCC2)cc1 | 4.5µM | 0 | 0 | 0 | -127 | 7.1µM
O=C(Cc1coc(-c2ccc(F)cc2)n1)NC1CCCCC1 | 18µM | 0 | 0 | 0 | 0 | 0
CS(=O)(=O)Nc1ccc(C(=O)NCCSCc2ccccc2)cc1 | - | - | 0 | - | - | 11µM
O=C(NCc1ccccc1)C1=C[C@@H](C2CC2)C[C@@H](OCc2ccc(CO)cc2)O1 | - | - | 0 | - | - | 11µM
CCCc1ccc(C2Sc3ccccc3NC3=C2C(=O)c2ccccc23)cc1 (stereo not drawn) | - | 0 | - | - | - | -
CCC(CC)(CC(=O)Nc1cccc(/C=C/c2nc(C3CCC3)cs2)c1)C(=O)O | ? | - | 0 | 0 | - | ?
NS(=O)(=O)c1ccc(NC=C2C(=O)OC3(CCCCC3)OC2=O)cc1 | 35.5µM | ? | 0 | 0 | 0 | 1.89µM
O=C(Oc1ccc2c(c1)OCO2)c1ccc(F)cc1Cl | ? | 0 | 0 | 0 | -108.7 | 0
O=C(O)C1CC(=O)n2c(nc3ccccc32)S1 (stereo not drawn) | 0 | 0 | 0 | 0 | 0 | 25µM
NC(=S)N/N=C/c1ccc(-c2ccccc2)o1 | - | - | 0 | - | - | 0
CC(C)(C)OC(=O)NCCc1nnc(SCc2ccc(Cl)cc2Cl)o1 | ? | 0 | 0 | 0 | ? | ?
CCn1c(C)nc2cc(C(=O)NNC(=S)Nc3ccccc3)ccc21 | - | - | 0 | - | - | 0
SMILES | HPGD inh | IMPase cell inh | IMPase Li cell | 12-hLO inh | PNC inhibitor | ALDH1A1 block
O=S1(=O)OC(c2ccc(O)cc2)(c2ccc(O)cc2)c2ccccc21 | 0 | - | 0 | 0[11.4 µM] | - | 0[13.5 µM]
Cc1cnc(CNc2ncnc3ccc(-c4ccc(N(C)C)cc4)cc23)cn1 | - | - | 0 | - | - | 0
Clc1ccc(-c2n[nH]c3c2CCC3)c(Cl)c1 | 7.1µM | ? | 0 | 0 | 0 | 0
Cn1c(N=NC(=O)c2ccccc2)c(O)c2ccccc21 | 0 | - | 0 | 0 | -86.1 | ?
COC(=O)c1ccccc1NC(=O)CCS(=O)(=O)c1ccc(Br)cc1 | - | - | 0 | - | - | ?
O=C1CSc2nc3ccccc3n21 | ? | 0 | 0 | 0 | 0 | ?
Cc1ccc(C(=O)Oc2ccc3c(c2)ncn3C)cc1 | 7.9µM | 0 | 0 | 0 | 0 | 0
CC[C@H](C)[C@H](NC(=O)c1ccc(Cl)cc1)C(=O)OCC(=O)c1ccc2c(c1)NC(=O)CO2 | 0 | 0 | 0 | 0 | 0 | 0
c1ccc(CNc2ncnc3ccc(-c4ccc5c(c4)OCO5)cc23)cc1 | - | - | 0 | - | - | ?
CC1CC2C3CCC4=CC(=O)C=C[C@@]4(C)[C@]3(F)C(O)C[C@]2(C)[C@]1(O)C(=O)CO (stereo partly drawn) | 0 | - | 0 | 0 | - | 0
